In PubChem BioAssay (NCI):
About 83,000 compounds went through this panel and 20% of them were active in at least one assay; those are over-represented in the sample as a whole.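 For each line, cells grew in 96-well plates with the test compound present at a single concentration for 48 hours.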 Active and inactive are the calls of the source. The calls were made as follows: active = growth percent below 10; inactive = the rest.

Tests used:
Experiment in all cases: NCI-60 one-dose screen, 48 h (100 = growth as untreated, 0 = no growth, -100 = all killed)
Conditions in all cases: 10 µM unless noted
SK-MEL-2 melanoma = tested on: SK-MEL-2 melanoma
EKVX NSCLC = tested on: EKVX NSCLC
SN12C renal = tested on: SN12C renal
UO-31 renal = tested on: UO-31 renal
TK-10 renal = tested on: TK-10 renal
ACHN renal = tested on: ACHN renal
CAKI-1 renal = tested on: CAKI-1 renal
A498 renal = tested on: A498 renal
CCRF-CEM leukemia = tested on: CCRF-CEM leukemia
MOLT-4 leukemia = tested on: MOLT-4 leukemia
SR leukemia = tested on: SR leukemia
RPMI-8226 leukemia = tested on: RPMI-8226 leukemia
OVCAR-8 ovarian = tested on: OVCAR-8 ovarian
OVCAR-5 ovarian = tested on: OVCAR-5 ovarian
SK-OV-3 ovarian = tested on: SK-OV-3 ovarian
IGROV1 ovarian = tested on: IGROV1 ovarian
OVCAR-3 ovarian = tested on: OVCAR-3 ovarian
HS 578T breast = tested on: HS 578T breast
NCI/ADR-RES ovarian = tested on: NCI/ADR-RES ovarian

Measured: growth

CC(C)=CC/C=C(/C)[C@H]1CC[C@]2(C)[C@@H]1CC[C@@H]1[C@@]3(C)CCC(=O)NC(C)(C)[C@@H]3CC[C@]12C
active: SK-MEL-2 melanoma 3.93% [100 µM] | SN12C renal -81.2% [100 µM] | UO-31 renal -98.7% [100 µM] | TK-10 renal 3.59% [100 µM] | ACHN renal -63.5% [100 µM] | CAKI-1 renal 6.46% [100 µM] | A498 renal -16.4% [100 µM] | CCRF-CEM leukemia -9.45% [100 µM] | MOLT-4 leukemia -14.3% [100 µM] | RPMI-8226 leukemia -31.4% [100 µM] | OVCAR-8 ovarian 0.344% [100 µM] | OVCAR-5 ovarian 9.08% [100 µM] | IGROV1 ovarian -67.6% [100 µM] | OVCAR-3 ovarian -63.9% [100 µM] | HS 578T breast -17.7% [100 µM]
inactive: EKVX NSCLC 29.7% [100 µM] | SR leukemia 12.3% [100 µM] | SK-OV-3 ovarian 38.6% [100 µM] | NCI/ADR-RES ovarian 13% [100 µM]

Brc1ccc2c(c1)CN(C1CCCCC1)CO2
inactive: SK-MEL-2 melanoma 107% | EKVX NSCLC 101% | SN12C renal 113% | UO-31 renal 78.9% | TK-10 renal 111% | ACHN renal 98.9% | CAKI-1 renal 102% | A498 renal 100% | CCRF-CEM leukemia 107% | MOLT-4 leukemia 99.7% | SR leukemia 96.3% | RPMI-8226 leukemia 103% | OVCAR-8 ovarian 114% | OVCAR-5 ovarian 97.9% | SK-OV-3 ovarian 92.3% | IGROV1 ovarian 107% | OVCAR-3 ovarian 116% | HS 578T breast 91.7% | NCI/ADR-RES ovarian 97.5%

CCOC(=O)c1cnc2ccc(Br)cc2c1Nc1cccc(S(N)(=O)=O)c1
inactive: SK-MEL-2 melanoma 109% | EKVX NSCLC 96.2% | SN12C renal 97.3% | UO-31 renal 81.2% | TK-10 renal 105% | ACHN renal 96.2% | CAKI-1 renal 74.1% | A498 renal 66.5% | CCRF-CEM leukemia 102% | MOLT-4 leukemia 85.1% | SR leukemia 94.6% | RPMI-8226 leukemia 97% | OVCAR-8 ovarian 92.8% | OVCAR-5 ovarian 93.6% | SK-OV-3 ovarian 105% | IGROV1 ovarian 99.6% | OVCAR-3 ovarian 102% | HS 578T breast 98.5% | NCI/ADR-RES ovarian 97.4%

CC1(C)CC[C@]23CC[C@]4(C)[C@H](CC[C@@H]5[C@@]6(C)C/C(=C/c7ccncc7)C(=O)C(C)(C)[C@@H]6CC[C@]54C)[C@H]2[C@H]1OC3=O
inactive: SK-MEL-2 melanoma 29.5% [100 µM] | EKVX NSCLC 85.5% [100 µM] | SN12C renal 65.6% [100 µM] | UO-31 renal 91.8% [100 µM] | TK-10 renal 51.5% [100 µM] | ACHN renal 43.9% [100 µM] | CAKI-1 renal 50.8% [100 µM] | A498 renal 58.6% [100 µM] | CCRF-CEM leukemia 79.3% [100 µM] | MOLT-4 leukemia 69.1% [100 µM] | SR leukemia 93.5% [100 µM] | RPMI-8226 leukemia 41.1% [100 µM] | OVCAR-8 ovarian 51.9% [100 µM] | OVCAR-5 ovarian 111% [100 µM] | SK-OV-3 ovarian 47.7% [100 µM] | IGROV1 ovarian 70.1% [100 µM] | OVCAR-3 ovarian 85.2% [100 µM] | NCI/ADR-RES ovarian 64.4% [100 µM]
active: HS 578T breast -3.34% [100 µM]

C=CCc1nc2ccccc2s1
inactive: SK-MEL-2 melanoma 107% | EKVX NSCLC 109% | SN12C renal 110% | UO-31 renal 63.6% | TK-10 renal 94.3% | ACHN renal 101% | CAKI-1 renal 98.3% | A498 renal 108% | CCRF-CEM leukemia 84.1% | MOLT-4 leukemia 89.1% | SR leukemia 98.9% | RPMI-8226 leukemia 92.4% | OVCAR-8 ovarian 98% | OVCAR-5 ovarian 101% | SK-OV-3 ovarian 110% | IGROV1 ovarian 74.6% | OVCAR-3 ovarian 114% | HS 578T breast 102% | NCI/ADR-RES ovarian 111%

CC(=O)OC[C@]12CC[C@@H]([C@@H](C)C(N)=O)[C@@H]1[C@H]1CC[C@@H]3[C@@]4(C)CC[C@H](OC(C)=O)C(C)(C)[C@@H]4CC[C@@]3(C)[C@]1(C)CC2
active: SK-MEL-2 melanoma -77.6% [100 µM] | EKVX NSCLC -25.2% [100 µM] | SN12C renal -91.6% [100 µM] | UO-31 renal -97.5% [100 µM] | TK-10 renal -35.4% [100 µM] | ACHN renal -75.7% [100 µM] | CAKI-1 renal -45.8% [100 µM] | A498 renal -81.7% [100 µM] | CCRF-CEM leukemia -12.4% [100 µM] | MOLT-4 leukemia -29.1% [100 µM] | RPMI-8226 leukemia -18.3% [100 µM] | OVCAR-8 ovarian -31.7% [100 µM] | OVCAR-5 ovarian -77.4% [100 µM] | SK-OV-3 ovarian -11.9% [100 µM] | IGROV1 ovarian -71.3% [100 µM] | OVCAR-3 ovarian -76.2% [100 µM] | HS 578T breast -33% [100 µM] | NCI/ADR-RES ovarian -57.3% [100 µM]
inactive: SR leukemia 10.8% [100 µM]

CCN(CC)c1ccc2cc(C(Nc3ccc(Cl)cc3)c3nnnn3C(C)(C)C)c(=O)oc2c1 (configuration not stated)
inactive: SK-MEL-2 melanoma 89.5% | EKVX NSCLC 81.4% | SN12C renal 89.6% | UO-31 renal 71.8% | TK-10 renal 85.7% | ACHN renal 92.4% | CAKI-1 renal 73.1% | A498 renal 81% | CCRF-CEM leukemia 93.5% | MOLT-4 leukemia 63.5% | SR leukemia 101% | RPMI-8226 leukemia 88.4% | OVCAR-8 ovarian 89.9% | OVCAR-5 ovarian 90.2% | SK-OV-3 ovarian 105% | IGROV1 ovarian 93.6% | OVCAR-3 ovarian 94.4% | HS 578T breast 89.4% | NCI/ADR-RES ovarian 97.7%

O=S(=O)(NCCCNc1nccc(-c2c(-c3cccc(F)c3)nc3occn23)n1)c1cccc2ccccc12
inactive: SK-MEL-2 melanoma 47.3% | EKVX NSCLC 47.3% | SN12C renal 43.3% | UO-31 renal 17.6% | TK-10 renal 55.6% | ACHN renal 29.5% | CAKI-1 renal 20.5% | A498 renal 28.9% | CCRF-CEM leukemia 25.9% | SR leukemia 50.7% | RPMI-8226 leukemia 28.2% | OVCAR-8 ovarian 42.1% | OVCAR-5 ovarian 66.7% | SK-OV-3 ovarian 55.6% | IGROV1 ovarian 14.4% | OVCAR-3 ovarian 56.3% | HS 578T breast 23.4% | NCI/ADR-RES ovarian 48.2%
active: MOLT-4 leukemia 5.16%

CC1(C)CC[C@]2(C(N)=O)CC[C@]3(C)C(=CC[C@@H]4[C@@]5(C)C/C(=C/c6ccncc6)C(=O)C(C)(C)[C@@H]5CC[C@]43C)[C@@H]2C1
active: SK-MEL-2 melanoma -86% [100 µM] | EKVX NSCLC -52.8% [100 µM] | SN12C renal -78.1% [100 µM] | UO-31 renal -98.1% [100 µM] | TK-10 renal -89.5% [100 µM] | ACHN renal -82.5% [100 µM] | CAKI-1 renal -58.3% [100 µM] | A498 renal -80.4% [100 µM] | CCRF-CEM leukemia -10% [100 µM] | MOLT-4 leukemia -13.6% [100 µM] | SR leukemia 2.61% [100 µM] | RPMI-8226 leukemia -29.1% [100 µM] | OVCAR-8 ovarian -28.6% [100 µM] | OVCAR-5 ovarian -81.9% [100 µM] | SK-OV-3 ovarian -45.7% [100 µM] | IGROV1 ovarian -72.3% [100 µM] | OVCAR-3 ovarian -69.5% [100 µM] | HS 578T breast -22.1% [100 µM] | NCI/ADR-RES ovarian -48% [100 µM]

O=C(Nc1ccc(Oc2ccc(F)cc2)c(Cl)c1)c1cnccn1
inactive: SK-MEL-2 melanoma 53.6% | EKVX NSCLC 78% | SN12C renal 69.8% | UO-31 renal 65% | TK-10 renal 85.8% | ACHN renal 94.1% | CAKI-1 renal 49.7% | A498 renal 67.7% | CCRF-CEM leukemia 64.1% | MOLT-4 leukemia 45.1% | SR leukemia 49.3% | RPMI-8226 leukemia 80.4% | OVCAR-8 ovarian 71.4% | OVCAR-5 ovarian 81.1% | SK-OV-3 ovarian 100% | IGROV1 ovarian 62.6% | OVCAR-3 ovarian 43.6% | HS 578T breast 62.4% | NCI/ADR-RES ovarian 40.8%

O=C(O)CC1CCCCC1c1ccccc1 (configuration not stated)
inactive: SK-MEL-2 melanoma 97.7% | EKVX NSCLC 115% | SN12C renal 105% | UO-31 renal 75.2% | TK-10 renal 100% | ACHN renal 102% | CAKI-1 renal 103% | A498 renal 122% | CCRF-CEM leukemia 101% | MOLT-4 leukemia 109% | SR leukemia 98.5% | RPMI-8226 leukemia 104% | OVCAR-8 ovarian 106% | OVCAR-5 ovarian 102% | SK-OV-3 ovarian 104% | IGROV1 ovarian 108% | OVCAR-3 ovarian 118% | HS 578T breast 83% | NCI/ADR-RES ovarian 114%

Nc1cc(Cl)cc2cccnc12
inactive: SK-MEL-2 melanoma 119% | EKVX NSCLC 102% | SN12C renal 91.1% | UO-31 renal 67.9% | TK-10 renal 109% | ACHN renal 102% | CAKI-1 renal 101% | A498 renal 116% | CCRF-CEM leukemia 55.7% | MOLT-4 leukemia 77.8% | SR leukemia 94% | RPMI-8226 leukemia 92.9% | OVCAR-8 ovarian 111% | OVCAR-5 ovarian 101% | SK-OV-3 ovarian 95% | IGROV1 ovarian 126% | OVCAR-3 ovarian 119% | HS 578T breast 114% | NCI/ADR-RES ovarian 101%

C=C(C)[C@@H]1CC[C@]2(COC(=O)c3ccccc3C(=O)O)CC[C@]3(C)[C@H](CC[C@@H]4[C@@]5(C)CC[C@H](OC(=O)c6ccccc6C(=O)O)C(C)(C)[C@@H]5CC[C@]43C)[C@@H]12
active: ACHN renal -55.6% [100 µM] | A498 renal -0.192% [100 µM] | OVCAR-3 ovarian 2% [100 µM] | HS 578T breast -3.77% [100 µM]
inactive: SK-MEL-2 melanoma 23.8% [100 µM] | EKVX NSCLC 39.5% [100 µM] | SN12C renal 27.8% [100 µM] | UO-31 renal 27.7% [100 µM] | TK-10 renal 21.8% [100 µM] | CAKI-1 renal 10.7% [100 µM] | CCRF-CEM leukemia 46.4% [100 µM] | MOLT-4 leukemia 39.9% [100 µM] | SR leukemia 63.8% [100 µM] | RPMI-8226 leukemia 28.4% [100 µM] | OVCAR-8 ovarian 46.7% [100 µM] | OVCAR-5 ovarian 105% [100 µM] | SK-OV-3 ovarian 47.9% [100 µM] | IGROV1 ovarian 31% [100 µM] | NCI/ADR-RES ovarian 23.1% [100 µM]
